This is one part of a sample in which hits are shown more often than they occur.
RGS12 GoLoco inh: blocks human Gai1 binding to RGS12 GoLoco peptide, red readout. P63096. Gai1:RGS12 GoLoco peptide FP, rhodamine, 10 min. Potency, µM (titrated, usually from 61.6 µM), most hits filed as inhibitors. AID 880. actives 0.44% (n = 230,000); active = well fitted inhibition curve with a large enough effect, not every such curve was filed as active; inactive = no such curve, though single readings can be large or run the other way; note: nearly all actives have a fitted effect of over 30% in size
IMPase Li cell: membrane-permeable IMPase blocker, potentiated with lithium; actives 0.35% (n = 210,000); Potency, µM (top dose mostly 59.4 µM), hits mostly inhibitors; CHO-M1 cells, IP1 TR-FRET (IP-One), carbachol + lithium;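 note: IP1 builds up when IMPase is blocked and the TR-FRET signal falls; nearly all actives have a fitted effect of over 50% in size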
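IP1 accumulation measured by competitive TR-FRET in lysed CHO-M1 cells after 30 min compound exposure at 37C, with a small lithium addition to potentiate weak responses. Hill-equation AC50 from ratio and donor-channel data.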
MBNL1-CUG inh: MBNL1-poly(CUG) RNA binding inhibition | Q9NR56 | AID 2675 | Potency, µM (top dose mostly 57.5 µM), most hits filed as inhibitors | TR-FRET MBNL1-His/biotin-(CUG)12 binding, 665/545 ratio | actives 0.036% (n = 280,000); active = well fitted inhibition curve with a large enough effect in the signal ratio, with a control signal flat, not every such curve was filed as active; inconclusive = small, poorly fitted or top-dose-only effect, or effect the other way, or a change in a side signal; inactive = no such curve, though single readings can be large or run the other way; the % refers to the signal ratio
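Compound titration spanned 92 nM–58 uM against the MBNL1-His/biotin-(CUG)12 complex. After 60 min at room temperature with 5 nM streptavidin-XL665 and 0.055 ng/ul terbium anti-His, ratiometric 665/545 nm emission (Ex 340 nm) normalized to controls.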
Tb PFK inh-1: blocks T. brucei phosphofructokinase | T. brucei PFK, ADP-Glo luminescence | Potency, µM (top dose mostly 57.5 µM), most hits filed as inhibitors | actives 0.17% (n = 330,000) | O15648; note: nearly all actives have a fitted effect of over 60% in size
Target sequence (O15648 whole entry, looked up): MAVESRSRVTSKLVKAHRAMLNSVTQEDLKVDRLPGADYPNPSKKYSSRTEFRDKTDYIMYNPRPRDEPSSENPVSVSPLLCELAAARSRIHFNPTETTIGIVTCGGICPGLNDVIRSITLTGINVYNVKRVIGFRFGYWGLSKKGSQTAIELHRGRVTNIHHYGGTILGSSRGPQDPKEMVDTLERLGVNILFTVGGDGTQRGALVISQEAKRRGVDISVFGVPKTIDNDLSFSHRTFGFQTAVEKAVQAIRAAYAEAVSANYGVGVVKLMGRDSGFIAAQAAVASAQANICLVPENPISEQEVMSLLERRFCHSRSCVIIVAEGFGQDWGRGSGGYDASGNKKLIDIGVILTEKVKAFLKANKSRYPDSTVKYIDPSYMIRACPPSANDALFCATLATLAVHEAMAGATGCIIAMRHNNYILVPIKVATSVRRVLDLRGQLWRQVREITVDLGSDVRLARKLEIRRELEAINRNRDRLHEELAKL
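In TEA buffer at pH 8.0 with 5 mM MgCl2, enzyme (1.25 nM) converted F6P (0.5 mM) and ATP (0.1 mM) for 45 min at room temperature. ADP product was read by luciferase luminescence.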
NPSR antag: neuropeptide S receptor (human) antagonism, cAMP; Q6W5P4; CHO-NPSR cells, cAMP TR-FRET, antagonist mode; Potency, µM (highest dose often 38.3 µM), usual class: inhibitors; actives 1% (n = 220,000); AID 1461; note: nearly all actives have a fitted effect of over 50% in size
TbPFK ATP: inhibits T. brucei PFK measured by ATP depletion; Potency, µM (top dose mostly 57.5 µM); AID 504636; Tb PFK enzyme, ATP depletion, Kinase-Glo Plus luminescence; shares compounds with Tb PFK inh-1; actives 47% (n = 1,100); calls by dose curve; note: nearly all actives have a fitted effect of over 60% in size
Tb PFK inh-2: validation of T. brucei phosphofructokinase inhibitors | purified T. brucei PFK, ADP-Glo luminescence, 45 min | Potency, µM (titrated, usually from 57.5 µM), most hits filed as inhibitors | shares compounds with Tb PFK inh-1 | actives 41% (n = 1,100); note: nearly all actives have a fitted effect of over 60% in size
Numbers stand for hits; n = inactive; u = inconclusive; x = no result shown; [ ] = dose if it differs, or a comment. Unless noted, calls come from the whole dose curve; as a rule, active = well fitted curve in the direction sought with a large enough effect; inconclusive = small, poorly fitted or top-dose-only effect, or another doubt; inactive = no such curve, though single readings can be large; an effect the other way counts as inactive or inconclusive.

SMILES	RGS12 GoLoco inh	IMPase Li cell	MBNL1-CUG inh	Tb PFK inh-1	NPSR antag	TbPFK ATP	Tb PFK inh-2
O=[N+]([O-])c1ccc(C2C3C(c4ccccc4)=NC4(CCCC4)N32)cc1 (centres undefined)	n	n	n	n	n	x	x
Cc1ccc(N/N=C/c2c(O)n(-c3ccccc3)c(=O)[nH]c2=O)cc1	n	n	u	n	n	x	x
CCOC(=O)c1cn(Cc2cccc(Cl)c2)nn1	n	n	n[11.5 µM]	u	n	27µM	u
O=C1NS(=O)c2cc([N+](=O)[O-])cc([N+](=O)[O-])c21 (centres undefined)	n	n	u	n	n	x	x
O=[N+]([O-])c1ccc(C2CC(c3ccccc3)=Nc3ccccc3S2)cc1 (centres undefined)	n	x	n	u	n	n	n
O=C(COc1ccc(Cl)cc1)NC1CN2CCC1CC2 (centres undefined)	n	n	n	n	n[7.67 µM]	x	x
CCCCC/C=C\C/C=C\C/C=C\C/C=C\CCCC(=O)NCCCl	n	n	x	x	x	x	x
O=C(COC(=O)c1cc2c(s1)CCC2)Nc1ccc(F)cc1	n	n	n	11µM	n	u	u
C[C@H](CCC(=O)O)C[C@H](C)C[C@H](C)C(=O)/C=C(\O)[C@H](C)C[C@H](C)C/C=C/[C@@H](C)[C@@H](O)[C@@H](C)[C@@H](O)C[C@@H]1CC[C@@](C)(C2CC[C@@](C)([C@@H](C)O)O2)O1 (some centres undefined)	n	n	x	x	x	x	x
C=C(C)C#N	n	n	x	x	x	x	x
COc1ccccc1N1CCN(Cc2ccc(Br)cc2)CC1	x	x	n	n	x	x	x
Cc1[nH]c2c(Cl)cccc2c1CCN	n	n	n	19µM	n	11µM	11µM
CC(=O)[C@H]1CC[C@H]2[C@@H]3CCC4=CC(=O)CC[C@]4(C)[C@H]3CC[C@]12C	n	n	n	n	n	x	x
CSc1ccc(C(c2c(O)c3ccccc3oc2=O)c2c(C)n(C)n(-c3ccccc3)c2=O)cc1 (centres undefined)	n	n	n	n	n	x	x
C=C/C(=C/C(=O)C[C@H](C)C[C@@H](C)CC[C@H](O)[C@H](C)C(=O)C[C@@H](O)[C@H](C)[C@@H](C)OC(=O)C[C@@H](O)C1=C(C)C(=O)OC1=O)CC	n[14.2 µM]	n	x	x	x	x	x
c1ccc2sc(C3(NCC4CC4)CCCCC3)cc2c1	n	n	x	x	x	x	x
O=C(O)[C@H]1C2c3ccccc3C(c3ccccc32)[C@@H]1C(=O)NCC1CC1	n[14.2 µM]	n	x	x	x	x	x
O=S(=O)(c1ccc(NC(=S)NCc2ccc(F)cc2)cc1)N1CCOCC1	x	x	n	23.9µM	x	12µM	30.1µM
O=C(O)CCCNC(=O)c1ccc(NC(=O)Cc2ccc(Cl)cc2)cc1	n	n	n	u	n	u	u
COc1ccc(/C=C/C(=O)N2CC3C[C@@H](C2)Cn2c3cccc2=O)cc1OC	n	n	x	x	x	x	x
C/C=C(/C)C(=O)O[C@H]1C(C)=C2C([C@@H]1OC(=O)CCCCCCC)[C@@](C)(OC(C)=O)C[C@@H](OC(=O)CCC)[C@@]1(O)[C@H]2OC(=O)[C@@]1(C)O (some centres undefined)	n	n	x	x	u	x	x
O=C(O)c1cc2ncc(-c3[nH]ncc3[N+](=O)[O-])cn2n1	n	n	u	u	n	n	u
O=C(O)c1cccc(Cl)c1	n	n	x	x	x	x	x
CN[C@H](Cc1ccccc1)c1cccc(OC)c1O	n[14.2 µM]	n	x	x	x	x	x
COC1=C[C@H]2[C@H]3Cc4ccc(OC)c(O)c4[C@@]2(CCN3C)CC1=O	n	n	x	x	x	x	x
SMILES	RGS12 GoLoco inh	IMPase Li cell	MBNL1-CUG inh	Tb PFK inh-1	NPSR antag	TbPFK ATP	Tb PFK inh-2
Cc1cc([N+](=O)[O-])nn1CCCC(=O)Nc1sc2c(c1C(N)=O)CCCC2	n	n	n	u	n	27µM	24µM
COC(=O)C12C/C=C\Cc3ccccc3[C@@H]1CNC2=O (some centres undefined)	n	n	x	x	x	x	x
CCn1c(O)c(N=Nc2ccc(S(=O)(=O)N3CCOCC3)cc2)c(=O)n(CC)c1=S	n	x	u	n	u	x	x
Oc1ccc(C(=S)N2CCN(Cc3ccccc3)CC2)cc1	n	x	n	u	n	9.5µM	19µM
O=[N+]([O-])c1ccc(CNc2ccc(Cl)cc2)s1	x	x	u	27µM	x	12µM	27µM
C=C[C@@H]1CN2CC[C@H]1CC2[C@H](O)c1ccnc2ccccc12 (some centres undefined)	n[14.2 µM]	n	x	x	x	x	x
C[C@]12CC[C@@H](O)CC1CCC1C2CC[C@]2(C)C(=O)CC[C@@H]12 (some centres undefined)	n	n	x	x	n	x	x
O=S(=O)(c1ccc(Cl)cc1)N1CCCCC1c1cccnc1 (centres undefined)	n	n	n	n	n	x	x
CC(=O)OC1CC2C(C)(C)C(O)C=C[C@@]2(C)C2CC[C@]3(C)C(=CC(=O)OC3c3ccoc3)[C@]12C (some centres undefined)	n	n	x	x	x	x	x
CCCN(CCC)[C@@H]1CCc2c(F)ccc(O)c2C1	n	n	x	x	n	x	x
CCn1c(=O)c(C(=O)Nc2nc3ccccc3[nH]2)c(O)c2ccccc21	n	n	n	u	3.2µM	n	u
O=C1CC(c2ccc(O)c(O)c2)Oc2c1ccc(O)c2O (centres undefined)	n	x	n	u	n	1.9µM	2.1µM
Nc1nc(N)c(N=Nc2ccc([As](=O)(O)O)cc2)c(=O)[nH]1	n[14.2 µM]	n	x	x	x	x	x
CCC(Cl)[N+](=O)[O-] (centres undefined)	n	n	x	x	x	x	x
CC(=O)c1ccc(S(=O)(=O)N2CCN(CC(=O)Nc3ccc(Cl)c([N+](=O)[O-])c3)CC2)cc1	x	x	x	13µM	x	u	u
Nc1n[nH]c(=S)n1/N=C1/C(=O)Nc2ccccc21	n	n	u	u	n	3µM	9.5µM
CCC(=O)c1ccc(OC)c(OC)c1	n	x	n	n	n	x	x
O=C(Nc1nn[nH]n1)c1cccc([N+](=O)[O-])c1	n	n	u	n	n	x	x
O[C@@H](Cc1ccncc1)C(Cl)(Cl)Cl	n	n	x	x	x	x	x
Cc1nc(Cc2nnc(SCC(=O)N3CCN(c4ccc(O)cc4)CC3)o2)cs1	x	x	x	u	x	u	u
O=C(C1CCN(c2ncnc3c2nc2n3CCCCC2)CC1)N1CCN(c2cccc(Cl)c2)CC1	x	x	n	9.5µM	x	24µM	u
NNC(=O)CNc1cccc(Br)c1	n[14.2 µM]	n	n	15µM	n	21µM	u
O=[N+]([O-])c1ccccc1	n	n	x	x	x	x	x
Cc1noc(C)c1CSCC(=O)Nc1ccc(C#N)c(Cl)c1	x	x	x	n	x	x	x
O=C(Nc1ccccc1[N+](=O)[O-])c1ccc(S(=O)(=O)N2CCCC2)cc1	x	x	u	n	x	x	x
O=C(O)COc1ccc(Cl)cc1Cl	n	n	x	x	x	x	x
O=C(Cc1ccc(Cl)cc1)Nc1ccc(S(=O)(=O)Nc2ncccn2)cc1	x	x	n	21µM	x	11µM	19µM
NS(=O)(=O)c1ccc(NC(=O)CSc2ccccc2)cc1	n	n	x	15.1µM	n	23.9µM	30.1µM

Source: PubChem BioAssay (National Center for Advancing Translational Sciences (NCATS))
